Drawing on PubChem BioAssay (Tox21), this text covers Potency and viability change, negative = cytotoxic for 40 compounds.

Records with an inconclusive call do not appear. Where a call stands in place of a potency, no number is given. A number with no mark means an inactive call. Active and inactive are the calls of the source. Calls follow the shape of the dose curve; as a rule, active = well fitted cell-killing curve with a large enough effect in the repeat runs; inconclusive = weak or mixed curves, or effect the other way; inactive = flat fitted curve, though single readings scatter.
Potency is read from the fitted curve at half-maximal effect.

This experiment can be described thus: cAMP Responsive Elements (CRE) small molecule antagonists, cell-based qHTS assay: qHTS cell viability counter screen (AID 2060913). Also: nearly all actives have a fitted effect of over 40% in size. The settings on record: CRE-bla HEK293T viability, CellTiter-Glo luminescence, 5 h; series mostly up to 92.4 µM. In a few lines:
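Cytotoxicity counter screen multiplexed with the CRE-bla antagonist read: HEK293T cells in DMEM with dialyzed FBS and 25 mM HEPES were treated 3 hrs under 0.25 uM final NKH477, then viability measured by CellTiter-Glo luminescence.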
On to `CN1C(=O)c2ccccc2C1=O`, for which the Potency result is “inactive”.

For `O=C1c2c(O)ccc([N+](=O)[O-])c2C(=O)c2c([N+](=O)[O-])ccc(O)c21`, the Potency was 27.1 µM (active).

Consider `CCn1cc(C(=O)O)c(=O)c2cc3c(cc21)OCO3`, for which the Potency result is “inactive”.

In the case of `CNCc1ccc(NC(=O)c2c[nH]c3c2C(=O)CCC3)cc1`, the Potency result was “inactive”.

For `Cc1cn([C@@H]2O[C@H](CO)[C@@H](O)[C@@H]2F)c(=O)[nH]c1=O`, the Potency result is “inactive”.

`O=C(Nc1ccc([N+](=O)[O-])cc1Cl)c1cc(Cl)ccc1O`: the Potency result is “inactive”.

Regarding `CC(N)=O`, the Potency entry is “inactive”.

As to `COc1cc(OC)nc(NC(=O)NS(=O)(=O)Nc2ccccc2C(=O)N(C)C)n1`, the Potency entry is “inactive”.

`COc1cc(Cl)ccc1Oc1ccc(Cl)cc1Cl`: the Potency result is “inactive”.

For the compound `C=C(C)C(=O)OCCC(C)OC(=O)C(=C)C` (stereo not given), the Potency result is “inactive”.

On to `COc1cc(S(N)(=O)=O)cc(C(=O)O)c1OC`, for which the Potency entry is “inactive”.

`CCc1nccnc1CC`: the viability change, negative = cytotoxic was 0.102% [at 18.9 µM].

For `CCOC(=O)CC(C(C)=O)C(C)=O`, the Potency result is “inactive”.

`COC(OC)(C(=O)c1ccccc1)c1ccccc1`: the Potency result is “inactive”.

As for `Cc1cccc(C)c1`, the Potency entry was “inactive”.

Regarding `NO`, the Potency result was “inactive”.

For the compound `S=C1NC=NC2N=CNC12` (stereo not given), the Potency is 3.06 µM (active).

Take `O=C(O)CCCC[P+](c1ccccc1)(c1ccccc1)c1ccccc1`: the Potency entry was “inactive”.

With `O=C(OCC(COC(=O)c1cccnc1)(COC(=O)c1cccnc1)COC(=O)c1cccnc1)c1cccnc1`, the Potency entry was “inactive”.

With `CC1(C)[C@@H](O[C@H]2O[C@H](C(=O)O)[C@@H](O)[C@H](O)[C@H]2O[C@@H]2O[C@H](C(=O)O)[C@@H](O)[C@H](O)[C@H]2O)CC[C@]2(C)[C@H]3C(=O)C=C4[C@@H]5C[C@@](C)(C(=O)O)CC[C@]5(C)CC[C@@]4(C)[C@]3(C)CC[C@@H]12`, the Potency entry is “inactive”.

For `Cc1cccc(N(C)C)c1`, the Potency result was “inactive”.

Consider `[Cl][Au]([Cl])[Cl]`, for which the Potency entry was “inactive”.

For `COc1cc(C(=S)N2CCOCC2)cc(OC)c1OC`, the Potency entry was “inactive”.

On to `COc1c(N2CCNC(C)C2)c(F)cc2c(=O)c(C(=O)O)cn(C3CC3)c12` (stereo not given), for which the Potency entry is “inactive”.

Regarding `CCCOC(=O)NCCCN(C)C`, the Potency result is “inactive”.

For the compound `CCCCNc1ccc(C(=O)OCCN(CC)CC)cc1`, the Potency result is “inactive”.

Take `CCCC/C=C/C=C\C=O`: the Potency result is “inactive”.

As for `C/C=C1/CC2C=CC1C2` (stereo not given), the Potency entry is “inactive”.

As to `Cc1c(Cn2ccnc2)c2ccccc2n1CCC(=O)O`, the Potency result was “inactive”.

For `Cc1ccc(S(=O)(=O)NCl)cc1`, the Potency result is “inactive”.

As to `OC[C@@H](O)[C@@H](O)[C@H](O)[C@@H](O)CO`, the Potency entry was “inactive”.

Turning to `CC1=CCCC(C)(C)C12CCC(C)O2` (stereo not given), the Potency entry was “inactive”.

Regarding `CCOC(=O)CC(C)C`, the Potency result was “inactive”.

Take `O=C(O)c1cccc(C(=O)O)n1`: the Potency result is “inactive”.

Consider `CCOC(C)=O`, for which the Potency result is “inactive”.

For `NC(=O)c1ccccc1N`, the Potency entry is “inactive”.

As for `COc1nccnc1CC(C)C`, the Potency entry was “inactive”.

With `NC(=O)C1CO1` (stereo not given), the Potency entry was “inactive”.

Regarding `CC1(C)C(=O)N(CO)C(=O)N1CO`, the Potency result is “inactive”.

Consider `C=CC(=O)Nc1cc2c(Nc3ccc(F)c(Cl)c3)ncnc2cc1OCCCN1CCOCC1`, for which the Potency result was “inactive”.
